This note sets out measurements from the supplement of paper PMC11219838.

Values without a mark were called inactive.

The subject of the assay is Caenorhabditis elegans L1 (N2). Kind of assay: survival and reproduction score of C. elegans L1 (0: 0-10 living worms, 1: 11-20, 2: 21-50, 3: >50, 4: overgrown) (score 0-4); higher = more worms, less nematicidal, active = 1 or less; extreme values may be limits of the assay. The following applies: 60 µM; 6 days; temperature: 20 °C. The essentials: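 Worm survival and reproduction were recorded as an ordinal score of living worms per well, read under a dissection microscope. Each 96-well well held about 20 synchronized C. elegans N2 L1s with E. coli HB101 in liquid NGM and compound at 60 µM final (0.6% v/v DMSO), sealed and shaken at 200 rpm, 20 °C, for 6 days. Scores ranged from 0 (0–10 worms) to 4 (overgrown, starved) and were the mean of two biological replicates.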
As to `COc1cccc(-c2noc(-c3ccc(Cl)cc3)n2)c1`, the “survival and reproduction score” value was 3.

Consider `CCOc1nc(-c2ccc(C)cc2)ccc1-c1noc(-c2ccncc2)n1`, for which the “survival and reproduction score” value is 4.

Take `Cc1cc(OCc2nc(-c3ccncc3)no2)ccc1Cl`: the “survival and reproduction score” value was 4.

For the compound `COc1cccc(CSc2nnc(-c3ccco3)n2C)c1`, the “survival and reproduction score” value was 2.

Take `Brc1ccc(-c2noc(COc3ccccc3)n2)cc1`: the “survival and reproduction score” value was 4.

Take `CCCCc1nc(-c2ccc(-c3ccc(C)cc3)nc2OC)no1`: the “survival and reproduction score” value was 4.

On to `CC(Oc1ccc(Br)cc1)c1nc(-c2ccncc2)no1` (stereo not drawn), for which the “survival and reproduction score” value was 0 (active).

As for `Clc1ccccc1OCc1nc(-c2ccc(Br)cc2)no1`, the “survival and reproduction score” value is 4.

As for `Cc1ccc(OCc2nc(-c3ccncc3)no2)c(Br)c1`, the “survival and reproduction score” value was 3.5.

For `COc1ccc(-c2nc(-c3ccccc3Cl)no2)cc1`, the “survival and reproduction score” value was 4.

For `COc1ccc(-c2nnc(SCc3c(Cl)cccc3Cl)o2)cc1`, the “survival and reproduction score” value is 4.

Take `COc1ccccc1-c1nc(-c2ccc(Br)cc2)no1`: the “survival and reproduction score” value is 4.

For `CCOC(=O)c1c(NC(=O)CSc2nnc(-c3ccc(Cl)cc3)o2)sc(C)c1C`, the “survival and reproduction score” value is 4.

`O=C(Nc1cccnc1)c1ccccc1-c1nc(-c2ccc(Cl)cc2)no1`: the “survival and reproduction score” value is 4.

For `CCCCC(=O)Nc1ccccc1-c1nc(-c2ccccn2)no1`, the “survival and reproduction score” value is 4.

Regarding `c1ccc(COc2cccc(-c3nc(-c4ccccn4)no3)c2)cc1`, the “survival and reproduction score” value is 4.

As to `CC(C)C(=O)Nc1ccccc1-c1nc(-c2ccccn2)no1`, the “survival and reproduction score” value was 4.

On to `COc1ccccc1NC(=O)CSc1nnc(-c2cccc3ccccc23)o1`, for which the “survival and reproduction score” value is 4.

Consider `CCCCc1ccc(-c2nc(-c3cccnc3)no2)cc1`, for which the “survival and reproduction score” value is 0 (active).

Take `COc1ccc(-c2noc(-c3ccc(Br)cc3)n2)cc1`: the “survival and reproduction score” value is 0 (active).

For `O=C(CSc1nnc(-c2ccccc2)o1)NC1CCCCC1`, the “survival and reproduction score” value was 4.

For `Cc1ccc(-c2noc(COc3cc(C)cc(C)c3)n2)cc1`, the “survival and reproduction score” value was 4.

Regarding `COc1ccccc1NC(=O)c1ccccc1-c1nc(-c2ccccc2F)no1`, the “survival and reproduction score” value was 4.

`CNC(=O)c1ccccc1-c1nc(-c2ccc(Cl)cc2)no1`: the “survival and reproduction score” value was 4.

Consider `CCOc1cc(C#N)ccc1OCc1nc(-c2cccs2)no1`, for which the “survival and reproduction score” value is 4.

In the case of `COc1ccc(-c2noc(-c3ccc(C)c(C)c3)n2)cc1`, the “survival and reproduction score” value was 2.

As to `Cc1[nH]c2ccc(-c3nnc(SCC(=O)NCc4ccc(F)cc4)o3)cc2c1C`, the “survival and reproduction score” value was 4.

Regarding `O=C(CSc1nnc(-c2ccccc2)o1)Nc1cccc(C(F)(F)F)c1`, the “survival and reproduction score” value is 4.

Regarding `Ic1ccc(CSc2nnc(-c3ccccc3)o2)cc1`, the “survival and reproduction score” value is 4.

For `O=C(CSc1nnc(-c2ccc(Cl)cc2)o1)Nc1ccc(F)cc1`, the “survival and reproduction score” value is 4.

With `O=C(Nc1ccccc1-c1nc(-c2cccnc2)no1)c1ccccc1Cl`, the “survival and reproduction score” value was 4.

As to `CCCC(=O)Nc1ccccc1-c1nc(-c2ccncc2)no1`, the “survival and reproduction score” value was 4.

As for `COc1ccc(CC(=O)Nc2ccc(-c3noc(COc4cccc(C)c4C)n3)cc2)cc1`, the “survival and reproduction score” value is 4.

`Cc1ccc(-c2noc(-c3ccc(-n4nncc4C)cc3)n2)cc1`: the “survival and reproduction score” value is 4.

Turning to `Cc1cccc(-c2noc(-c3ccc4c(c3)OCO4)n2)c1`, the “survival and reproduction score” value was 4.

Regarding `COc1cccc(NC(=O)CSc2nnc(-c3ccc(C)cc3)o2)c1`, the “survival and reproduction score” value was 4.

Consider `CC(Sc1nnc(-c2cccnc2)o1)C(=O)c1ccccc1` (stereo not drawn), for which the “survival and reproduction score” value is 4.

In the case of `COc1cccc(-c2noc(-c3cccc(F)c3)n2)c1`, the “survival and reproduction score” value was 4.
